Drawing on PubChem BioAssay (NCATS), this text covers Potency and outcome for eight molecules.

Test [1] can be described thus: qHTS for differential inhibitors of proliferation of Plasmodium falciparum line D10 (AID 1877).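 Further: parasites grown with compound for 72 h before DNA staining.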 Further: potency means the concentration at half of the fitted maximal effect. On the technique in general: In qHTS, concentration-response curves come from the screen itself.
Test [2] can be described thus: qHTS for differential inhibitors of proliferation of Plasmodium falciparum line Dd2 (AID 1882).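 Further: compound exposure of 72 h on infected erythrocytes; nearly all actives have a fitted effect of over 65% in size.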 As to conditions: Potency: Plasmodium falciparum Dd2 proliferation inhibition. In a few lines:
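SYBR Green I DNA fluorescence read-out, ex 485/em 535 nm. Signals were normalized to 0.29 uM artemisinin and DMSO wells, then corrected using vehicle-only plates flanking each stack. Parasite growth ran 72 h in erythrocytes before lysis.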

Test [3] can be described thus: qHTS for differential inhibitors of proliferation of Plasmodium falciparum line HB3 (AID 1886).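 Further: parasites grown with compound for 72 h before SYBR Green readout.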 As to conditions: Potency: Plasmodium falciparum HB3 proliferation inhibition.
In test [4] the target is ATP-dependent DNA helicase Q1 (Homo sapiens) (UniProt P46063). The test is described as follows: qHTS Validation Assay for Inhibitors of RecQ-Like Dna Helicase 1 (RECQ1) (AID 2353). The method in brief: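 50 nM RECQ1T1 preincubated 15 min with compound in Tris pH 8.0 buffer with MgCl2, DTT, Tween-20 and 2.5 ug/ml poly(dI-dC); started with 200 nM TAMRA/BHQ-2 forked duplex and 2 mM ATP. Unwinding read as fluorescence (525/598 nm), two reads 2 h apart.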
Chain of ATP-dependent DNA helicase Q1 (Homo sapiens) (P46063 whole entry, looked up): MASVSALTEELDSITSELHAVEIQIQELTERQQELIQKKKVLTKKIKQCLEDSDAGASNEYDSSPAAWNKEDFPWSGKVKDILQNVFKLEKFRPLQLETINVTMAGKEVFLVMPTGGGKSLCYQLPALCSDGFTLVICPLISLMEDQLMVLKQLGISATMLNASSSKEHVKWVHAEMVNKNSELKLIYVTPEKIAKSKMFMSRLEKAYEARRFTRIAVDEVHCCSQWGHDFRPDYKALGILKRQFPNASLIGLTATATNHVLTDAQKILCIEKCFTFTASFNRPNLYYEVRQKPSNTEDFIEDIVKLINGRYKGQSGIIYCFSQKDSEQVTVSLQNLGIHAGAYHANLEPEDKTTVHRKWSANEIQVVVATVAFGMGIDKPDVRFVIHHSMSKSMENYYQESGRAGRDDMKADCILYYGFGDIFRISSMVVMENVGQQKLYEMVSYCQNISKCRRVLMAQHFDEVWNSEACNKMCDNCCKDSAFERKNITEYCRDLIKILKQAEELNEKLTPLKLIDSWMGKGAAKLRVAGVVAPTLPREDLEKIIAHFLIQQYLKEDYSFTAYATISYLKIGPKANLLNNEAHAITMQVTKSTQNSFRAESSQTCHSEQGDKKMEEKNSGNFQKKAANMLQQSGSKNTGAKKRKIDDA

The nature of test [5]: Cytometric Cell-Based qHTS for Inhibitors of the mTORC1 Signaling Pathway in MEF (Tsc2-/-, p53-/-) Cells (AID 2660).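 Further: percent of cells above a phospho-rpS6 to PI ratio cutoff in each well.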 In a few lines: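 Cells are plated, treated with compound for 24 hrs at 37 degree Celsius, then fixed, blocked and immunostained for phospho-rpS6 Ser235/236. Propidium iodide counterstain follows. Per-well % positive cells is derived from the PI-normalized phospho-S6 signal.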

A short description of test [6]: High Content Imaging Cell-Based qHTS for Inhibitors of the mTORC1 Signaling Pathway in MEF (Tsc2-/-, p53-/-) Cells (AID 2666). As to conditions: at 38.3 µM (top of the series). In a few lines: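 Phospho-rpS6 (Ser235/236) immunofluorescence, normalized and scored as % positive cells using rapamycin and DMSO controls, was read in empty-vector Tsc2-/-, p53-/- MEFs after 24 h compound exposure at 37 C; propidium iodide counted cells.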

Test [7] is described as follows: High Content Imaging Cell-Based qHTS for Inhibitors of the mTORC1 Signaling Pathway in MEF Cells (AID 2667).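 Further: Tsc2-/- p53-/- MEFs stably re-expressing wild-type Tsc2 exposed 24 h.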 The method in brief:
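WT MEFs (Tsc2-/-, p53-/- re-expressing Tsc2), in DMEM + 10% FBS, were treated with compound for 24 h at 37 C. Cells were then fixed and stained for phospho-rpS6 Ser235/236 with propidium iodide as cell count. Values are % positive cells, with thresholds set against rapamycin-treated cells.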

The nature of test [8]: Cytometry Cell-Based qHTS for Inhibitors of the mTORC1 Signaling Pathway in MEF cells (AID 2668).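 Further: Tsc2-/- p53-/- mouse embryonic fibroblasts stably re-expressing wild-type Tsc2; percent cells positive for phospho-rpS6 Ser235/236 relative to propidium iodide stain.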 The method in brief: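 In MEFs grown in DMEM + 10% FBS, a 24 hrs compound exposure preceded imaging of phospho-rpS6 Ser235/236 by laser-scanning cytometry.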
Test [9] is described as follows: Validation screen for small molecules that induce DNA re-replication in MCF 10A normal breast cells (AID 463097). Further: nearly all actives have a fitted effect of over 60% in size. In a few lines: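 Following 48 hr compound incubation (37 C, 5% CO2), MCF 10A cells receive Hoechst for 40 min at 37 C. Nuclei are then scanned (excitation 405 nm, emission 500-530 nm) for total fluorescence intensity.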
Test [10] has as its target Ubiquitin carboxyl-terminal hydrolase 2 (Homo sapiens) (UniProt O75604). Put plainly: qHTS Validation Assay for Inhibitors of Ubiquitin-specific Protease USP2a Using CHOP2 as the Reporter (AID 463106). The method in brief: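 USP2 core (10 nM final) was preincubated with compound 30 min at RT in pH 8.0 Tris/CaCl2/beta-ME/CHAPS buffer. Ub-CHOP2 and reporter substrate (25 nM final each) were then added, with fluorescence (Ex 485/Em 531) read after 60 min. Data were normalized to NEM full inhibition and fitted to concentration-response curves.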

Test [11] concerns the target DNA polymerase III PolC-type (Bacillus subtilis (strain 168)) (UniProt P13267). Put plainly: qHTS Validation Assay for the Inhibitors of DNA Replication in Gram-Positive Bacteria (AID 485295).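 Further: reconstituted holoenzyme with PolC plus beta clamp SSB and primase; PicoGreen fluorescence of double-stranded DNA made on primed circular M13 template.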 The method in brief: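 Inhibition of DNA synthesis by the reconstituted PolC holoenzyme, monitored through PicoGreen staining of dsDNA formed from ssM13Gori, dNTPs and NTPs, with compound preincubation and room-temperature reaction.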

Test [12] addresses Tumor susceptibility gene 101 protein (Homo sapiens) (UniProt Q99816). The test is described as follows: qHTS Validation Assay for Iinhibitors of HIV-1 Budding by Blocking the Interaction of PTAP/TSG101 (AID 485342; calls by dose curve). The method in brief: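 Compound wells held the Tsg101 binding domain (10 uM) and a FITC-conjugated PTAP peptide (50 nM) in buffer at pH 7.5 containing 0.15 M NaCl and 0.01% Tween 20; polarization was recorded after 20 min, r.t.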

Test [13] in a line: qHTS Validation Assay to Find Inhibitors of Chronic Active B-Cell Receptor Signaling (AID 485345; active means well fitted curve in the direction sought with a large enough effect in the main read-out, with a control signal flat, not every such curve was filed as active). The method in brief: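 TMD8 ABC-DLBCL cells stably carrying doxycycline-inducible IkappaBalpha–green luciferase fusion plus unfused red luciferase; compounds 46 uM to 3 nM, 4 h at 37C with doxycycline. Corrected green/red luminescence ratio normalized to 10 uM MG-132 and basal cell wells; curves fitted.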

In test [14] the target is Beta-2 adrenergic receptor (Homo sapiens) (UniProt P07550). Put plainly: qHTS validation assay of beta-arrestin-biased ligands of beta2-adrenergic receptor (AID 485366). In a few lines:
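Values derive from curve-fitted %Activity of a luminescent beta-arrestin recruitment reporter; compounds tested up to 46 microM on Tango cells for 18 hr at 37 degrees C, 5% CO2.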

Test [15] in a line: Quantitative high throughput screen for delayed death inhibitors of the malarial parasite plastid, 96 hour incubation (AID 488745). Further: nearly all actives have a fitted effect of over 70% in size. The method in brief:
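P. falciparum carrying an integrated firefly luciferase reporter, grown in erythrocytes (2% hematocrit, 0.1% parasitemia final) in RPMI 1640/0.5% Albumax, was exposed to compound for 96 h (two generations) at 37 C, 5% CO2. Luminescence decrease indicated growth inhibition.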

Test [16] in a line: Quantitative high throughput screen for delayed death inhibitors of the malarial parasite plastid, 48 hour incubation (AID 488752). Further: nearly all actives have a fitted effect of over 65% in size. In a few lines: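 Erythrocytes infected with P. falciparum carrying an integrated firefly luciferase reporter (2% hematocrit, 0.1% parasitemia final) were exposed to compounds in RPMI 1640/0.5% Albumax for 48 h at 37 C, 5% CO2. Growth inhibition was scored as reduced luminescence.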

Test [17] in a line: qHTS Assay for Identification of Small Molecule Inducers of Hypoxia Response (AID 2120; active means well fitted curve in the direction sought with a large enough effect in the signal ratio, with a control signal flat, not every such curve was filed as active; the % refers to the signal ratio). The method in brief: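 HRE-beta-lactamase reporter in CellSensor HRE-bla ME-180 cells, 2500 cells/well in Opti-MEM with 0.5% dialyzed FBS; compounds tested as titration series, 17 h at 37 degrees C. CCF4 substrate 2.5 h at room temperature; AC50 from 460/530 nm ratio.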
The nature of test [18]: qHTS for differential inhibitors of proliferation of Plasmodium falciparum line W2 (AID 1883).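 Further: parasites grown with compound for 72 h before lysis and staining.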 Further: potency means the concentration at half of the fitted maximal effect. As to conditions: Potency: Plasmodium falciparum W2 proliferation inhibition.
In test [19] the target is ATP-dependent 6-phosphofructokinase (Trypanosoma brucei brucei) (UniProt O15648). The test is described as follows: qHTS Validation Assay to Find Inhibitors of T. brucei phosphofructokinase (AID 485368). In a few lines: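 Enzyme reaction in triethanolamine buffer pH 8.0 with 5 mM MgCl2, 0.01% Tween20 and 0.1% BSA; PFK 1.25 nM, F6P 0.5 mM, ATP 0.1 mM, 45 min RT. ADP quantified by ADP-Glo.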
Chain of ATP-dependent 6-phosphofructokinase (Trypanosoma brucei brucei) (O15648 whole entry, looked up): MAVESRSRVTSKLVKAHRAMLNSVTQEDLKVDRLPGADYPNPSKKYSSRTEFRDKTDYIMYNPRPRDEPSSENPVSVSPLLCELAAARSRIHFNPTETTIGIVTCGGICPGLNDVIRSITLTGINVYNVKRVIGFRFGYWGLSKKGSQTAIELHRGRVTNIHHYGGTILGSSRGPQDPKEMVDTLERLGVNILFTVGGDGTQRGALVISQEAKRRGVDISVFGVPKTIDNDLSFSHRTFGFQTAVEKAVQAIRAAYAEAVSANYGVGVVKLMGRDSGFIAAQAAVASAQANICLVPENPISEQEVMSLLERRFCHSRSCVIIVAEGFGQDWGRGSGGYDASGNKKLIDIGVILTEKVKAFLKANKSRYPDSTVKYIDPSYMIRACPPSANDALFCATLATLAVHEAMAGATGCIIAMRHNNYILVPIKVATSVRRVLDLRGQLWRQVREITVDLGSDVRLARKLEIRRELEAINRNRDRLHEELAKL

The target in test [20] is RecQ-like DNA helicase BLM (Homo sapiens) (UniProt P54132). The test is described as follows: qHTS Validation Assay for Inhibitors of Bloom's syndrome helicase (BLM) (AID 2364). In a few lines: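 50 nM BLM preincubated 15 min at room temperature with compound in pH 8.0 Tris buffer containing 2.5 ug/ml poly(dI-dC); started with 200 nM TAMRA/BHQ-2 forked duplex and 2 mM ATP (final). Unwinding read as TAMRA fluorescence increase, two reads 2 h apart.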

Inconclusive results are not listed. Calls of active or inactive are those of the source. Unless noted, the call rests on the fitted dose curve; in most records, active means well fitted curve in the direction sought with a large enough effect; inconclusive means small, poorly fitted or top-dose-only effect, or another doubt; inactive means no such curve, though single readings can be large; an effect the other way counts as inactive or inconclusive.

Chain of DNA polymerase III PolC-type (Bacillus subtilis (strain 168)) (P13267 whole entry, looked up): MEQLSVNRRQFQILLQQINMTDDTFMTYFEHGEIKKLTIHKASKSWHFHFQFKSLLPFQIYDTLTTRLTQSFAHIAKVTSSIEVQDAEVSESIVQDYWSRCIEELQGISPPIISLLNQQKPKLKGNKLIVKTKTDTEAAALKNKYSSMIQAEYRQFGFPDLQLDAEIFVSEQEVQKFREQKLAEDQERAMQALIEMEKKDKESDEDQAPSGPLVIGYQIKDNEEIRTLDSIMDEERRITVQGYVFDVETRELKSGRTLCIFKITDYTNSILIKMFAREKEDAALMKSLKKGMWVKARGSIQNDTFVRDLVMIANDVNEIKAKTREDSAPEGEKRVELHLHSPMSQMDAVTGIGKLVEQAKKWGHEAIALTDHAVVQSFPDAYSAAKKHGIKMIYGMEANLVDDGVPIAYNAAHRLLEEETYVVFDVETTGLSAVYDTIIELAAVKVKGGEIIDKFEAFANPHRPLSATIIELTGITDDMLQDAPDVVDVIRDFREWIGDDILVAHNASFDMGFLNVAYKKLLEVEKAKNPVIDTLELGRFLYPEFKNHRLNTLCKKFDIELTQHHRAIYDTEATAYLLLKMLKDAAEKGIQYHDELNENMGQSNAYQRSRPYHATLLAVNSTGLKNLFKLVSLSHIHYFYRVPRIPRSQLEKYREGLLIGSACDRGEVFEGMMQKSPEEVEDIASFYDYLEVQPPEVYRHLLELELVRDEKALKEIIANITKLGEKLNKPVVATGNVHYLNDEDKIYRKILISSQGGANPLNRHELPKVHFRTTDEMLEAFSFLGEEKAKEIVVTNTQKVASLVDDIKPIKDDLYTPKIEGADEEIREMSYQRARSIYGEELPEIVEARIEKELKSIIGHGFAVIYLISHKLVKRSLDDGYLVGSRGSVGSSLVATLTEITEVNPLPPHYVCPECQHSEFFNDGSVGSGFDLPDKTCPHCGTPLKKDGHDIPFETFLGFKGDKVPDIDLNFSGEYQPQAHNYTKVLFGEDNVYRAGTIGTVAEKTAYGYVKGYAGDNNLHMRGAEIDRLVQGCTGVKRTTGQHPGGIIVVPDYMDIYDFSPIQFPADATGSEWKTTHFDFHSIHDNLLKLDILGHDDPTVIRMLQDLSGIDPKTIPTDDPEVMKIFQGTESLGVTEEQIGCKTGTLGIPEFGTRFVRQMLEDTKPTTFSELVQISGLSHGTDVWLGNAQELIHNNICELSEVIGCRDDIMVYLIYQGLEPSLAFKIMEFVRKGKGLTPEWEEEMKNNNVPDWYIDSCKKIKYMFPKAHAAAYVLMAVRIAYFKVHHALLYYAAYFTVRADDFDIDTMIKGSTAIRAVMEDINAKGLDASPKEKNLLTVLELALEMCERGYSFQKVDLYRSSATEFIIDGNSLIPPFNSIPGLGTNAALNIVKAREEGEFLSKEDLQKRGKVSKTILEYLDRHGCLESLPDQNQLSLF
Chain of Beta-2 adrenergic receptor (Homo sapiens) (P07550 whole entry, looked up): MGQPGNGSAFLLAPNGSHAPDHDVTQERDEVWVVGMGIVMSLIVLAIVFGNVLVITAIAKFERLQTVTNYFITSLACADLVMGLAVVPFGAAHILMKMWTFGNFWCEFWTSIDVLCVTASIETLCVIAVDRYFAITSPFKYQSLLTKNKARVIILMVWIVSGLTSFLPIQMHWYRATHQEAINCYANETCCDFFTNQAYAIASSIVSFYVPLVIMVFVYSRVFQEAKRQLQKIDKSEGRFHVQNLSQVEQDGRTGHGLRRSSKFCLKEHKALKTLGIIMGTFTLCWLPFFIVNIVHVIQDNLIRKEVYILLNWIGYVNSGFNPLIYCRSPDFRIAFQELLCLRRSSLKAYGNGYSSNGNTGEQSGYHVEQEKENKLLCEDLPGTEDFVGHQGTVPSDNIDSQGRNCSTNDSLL
Chain of Ubiquitin carboxyl-terminal hydrolase 2 (Homo sapiens) (O75604 whole entry, looked up): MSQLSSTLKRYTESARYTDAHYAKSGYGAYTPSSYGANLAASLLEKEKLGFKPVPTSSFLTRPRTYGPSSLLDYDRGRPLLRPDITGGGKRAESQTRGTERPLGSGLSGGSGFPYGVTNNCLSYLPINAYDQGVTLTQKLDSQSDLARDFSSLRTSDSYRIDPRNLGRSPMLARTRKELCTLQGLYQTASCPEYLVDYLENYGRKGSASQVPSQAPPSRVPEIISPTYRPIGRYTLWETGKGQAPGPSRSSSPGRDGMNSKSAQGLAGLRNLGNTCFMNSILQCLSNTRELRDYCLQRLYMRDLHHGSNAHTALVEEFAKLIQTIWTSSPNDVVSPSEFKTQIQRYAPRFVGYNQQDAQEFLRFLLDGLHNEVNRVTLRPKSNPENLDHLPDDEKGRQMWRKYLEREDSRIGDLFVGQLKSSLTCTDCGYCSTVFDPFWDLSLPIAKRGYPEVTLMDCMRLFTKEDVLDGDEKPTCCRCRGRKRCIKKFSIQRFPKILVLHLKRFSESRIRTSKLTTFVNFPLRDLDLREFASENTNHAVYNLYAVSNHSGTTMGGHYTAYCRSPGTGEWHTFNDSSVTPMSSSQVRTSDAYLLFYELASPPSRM
Chain of Tumor susceptibility gene 101 protein (Homo sapiens) (Q99816 whole entry, looked up, the tested form may be a part): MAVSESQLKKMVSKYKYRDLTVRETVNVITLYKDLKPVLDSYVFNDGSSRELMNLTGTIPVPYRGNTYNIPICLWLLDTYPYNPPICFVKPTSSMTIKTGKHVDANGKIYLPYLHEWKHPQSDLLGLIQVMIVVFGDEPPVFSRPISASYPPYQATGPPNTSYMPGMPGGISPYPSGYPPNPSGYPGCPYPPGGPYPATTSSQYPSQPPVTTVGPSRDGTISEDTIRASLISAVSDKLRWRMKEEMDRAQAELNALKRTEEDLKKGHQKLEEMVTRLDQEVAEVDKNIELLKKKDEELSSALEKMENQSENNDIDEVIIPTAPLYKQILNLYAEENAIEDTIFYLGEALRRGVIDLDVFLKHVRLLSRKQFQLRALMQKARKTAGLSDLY

Turning to `C[C@@H]1C(=O)NC2=Nc3cccc(Cl)c3CN21`, the Potency result in test [1], in test [2], in test [3], in [7], in test [8] and in [11] was “inactive” in each case. Moreover, the Potency result in test [15] and in test [16] was “inactive” each time. In addition, the outcome in test [4], in test [5], in test [6], in test [9], in test [10] and in [12] was inactive. Moreover, the result in test [13] and in [14] was inactive.

With `COc1cc2c(cc1O)CC[C@@H]1[C@@H]2CC[C@]2(C)[C@@H](O)CC[C@@H]12`, the molecule was classed as inactive in [5], in [6], in test [10], in [12] and in test [14]. Also, the Potency entry in [7] and in test [11] was “inactive” each time.

`CNCCC(Oc1ccccc1C)c1ccccc1` (stereo not drawn): the Potency result in test [1], in test [3], in test [7], in test [8], in test [11] and in [15] was “inactive” throughout. Also, the Potency entry in test [16] was “inactive”. Moreover, the call in test [4], in [5], in test [6], in [9], in test [10] and in [12] was inactive. In addition, the molecule was called inactive in test [13] and in [14].

In the case of `CC(=O)O[C@]1(C(C)=O)CC[C@H]2[C@@H]3C[C@H](C)C4=CC(=O)CC[C@]4(C)[C@H]3CC[C@@]21C`, the molecule was classed as inactive in test [17].

As for `O=C(O)c1cc2cc(Cc3cccnc3)ccc2o1`, the Potency entry in [1], in test [2], in test [18], in test [3], in test [7] and in [8] was “inactive” each time. Moreover, the Potency result in test [11], in [19], in test [15] and in test [16] was “inactive” throughout. Besides, the molecule was called inactive in [4], in [5], in test [6], in [9], in test [10] and in test [12]. The molecule was called inactive in test [13] and in [14].

Regarding `CN1C2CCC1CC(OC(=O)c1c[nH]c3ccccc13)C2` (stereo not drawn), the Potency in test [1] is 11.2 µM (active); in test [18], 8.91 µM (active). Also, the molecule was classed as inactive in test [4], in test [20], in test [5], in [6], in [9] and in test [10]. Also, the outcome in test [12], in [13] and in test [14] was inactive. In [11], the Potency result was “inactive”.

On to `C1CCc2nnnn2CC1`, for which the Potency entry in [1], in test [2], in test [18], in test [3], in test [7] and in [8] was “inactive” throughout. The Potency entry in test [11], in test [15] and in test [16] was “inactive” each time. The call in [4], in test [5], in test [9], in test [10], in test [12] and in [13] was inactive. The molecule was called inactive in test [14].

As for `N[C@@H](Cc1cnc[nH]1)C(=O)O`, the Potency result in [1], in test [2], in test [18], in [3], in [7] and in [8] was “inactive” in each case. Besides, the Potency entry in [11], in test [19], in test [15] and in [16] was “inactive” in each case. Moreover, the result in test [4], in [5], in [6], in test [9], in test [10] and in test [12] was inactive. Further, the molecule was classed as inactive in test [13] and in [14].
